Experimental data from the supplement of paper PMC3545927.
The other results are listed elsewhere or left out. No count for the full screen is at hand.

Molecular target: furin, P09958
Experiment: furin cleavage Z-score vs untreated control; higher = more cleavage, active = 3.5 or more, inactive = 1 or less, 8 variable residues between constant flanks
Summary of the method: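 Cleavage by purified furin was measured on 8-mer peptides fused to a cDNA oligonucleotide and held on magnetic beads by their N-terminus. Reactions (0.01 ml, 1:10 enzyme:substrate) ran 7.5, 15 or 30 min in 50 mM HEPES pH 7.5 with CaCl2 and NaCl. Released DNA was adapter-tagged by PCR and sequenced, with read counts giving abundance. Log counts versus furin-free reactions were lowess-adjusted and scaled by median absolute deviation to give the cleavage Z-score.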

Chain of furin, P09958 (P09958 whole entry): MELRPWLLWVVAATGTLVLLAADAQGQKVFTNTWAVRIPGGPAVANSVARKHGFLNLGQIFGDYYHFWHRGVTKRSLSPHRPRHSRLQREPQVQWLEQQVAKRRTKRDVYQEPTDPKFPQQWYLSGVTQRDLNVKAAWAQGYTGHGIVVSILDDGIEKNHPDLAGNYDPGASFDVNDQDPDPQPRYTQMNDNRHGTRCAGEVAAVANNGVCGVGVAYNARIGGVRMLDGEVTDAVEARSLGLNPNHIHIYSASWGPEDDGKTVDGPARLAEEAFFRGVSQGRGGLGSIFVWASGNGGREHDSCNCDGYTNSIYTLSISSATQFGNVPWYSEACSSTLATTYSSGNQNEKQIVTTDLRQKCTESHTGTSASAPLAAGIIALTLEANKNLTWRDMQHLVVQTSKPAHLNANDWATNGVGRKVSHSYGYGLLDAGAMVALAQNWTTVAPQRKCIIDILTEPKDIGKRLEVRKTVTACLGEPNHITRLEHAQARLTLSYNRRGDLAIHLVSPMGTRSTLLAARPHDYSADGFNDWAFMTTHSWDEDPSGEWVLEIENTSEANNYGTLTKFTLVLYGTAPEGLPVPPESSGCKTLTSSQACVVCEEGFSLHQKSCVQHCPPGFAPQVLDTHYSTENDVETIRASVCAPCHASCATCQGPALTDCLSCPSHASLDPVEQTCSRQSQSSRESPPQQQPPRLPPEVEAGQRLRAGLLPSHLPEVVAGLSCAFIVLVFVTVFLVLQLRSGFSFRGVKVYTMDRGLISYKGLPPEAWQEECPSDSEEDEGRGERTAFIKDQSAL

Sequence | furin cleavage Z-score (7.5 min) | furin cleavage Z-score (15 min) | furin cleavage Z-score (30 min)
CARPVRDCDDAGNASASA [FS-3028] | 0.136 (inactive) | 1.92 | 1.99
CATTPCSGEWAGNASASA [HC1912] | -1.69 (inactive) | -0.859 (inactive) | 0.0519 (inactive)
CAMVCCSMSYAGNASASA [HC1986] | 0.714 (inactive) | 1.46 | 0.242 (inactive)
CAIICDECHSAGNASASA [HC817] | -0.464 (inactive) | -1.69 (inactive) | -0.782 (inactive)
CAKSRRARRDAGNASASA [FS-1597] | 7.96 (active) | 9.22 (active) | 7.04 (active)
CAKDSRCDRDAGNASASA [FS-544] | -1.48 (inactive) | -1.29 (inactive) | 0.34 (inactive)
CARMARNVLKAGNASASA [FS-2281] | 2.27 | 2.22 | 4.88 (active)
CARKFRDLLKAGNASASA [FS-1724] | -0.828 (inactive) | -1.86 (inactive) | 0.751 (inactive)
CAALDTEVAAAGNASASA [HC565] | 1.05 | 0.0294 (inactive) | -0.123 (inactive)
CAQLAAPGAAAGNASASA [HC1070] | -0.00694 (inactive) | -2.1 (inactive) | -1.59 (inactive)
CARMAREVAAAGNASASA [FS-1909] | 6.15 (active) | 4.78 (active) | 6.63 (active)
CARPDRPVLKAGNASASA [FS-2436] | -0.645 (inactive) | -0.376 (inactive) | -0.377 (inactive)
CAEPVTSTWVAGNASASA [HC2179] | 1.29 | -0.789 (inactive) | 0.354 (inactive)
CARKKREIRSAGNASASA [FS-2962] | 14.3 (active) | 12.6 (active) | 10.5 (active)
CARKKKGKADAGNASASA [FS-2690] | 0.358 (inactive) | -1.8 (inactive) | -1.17 (inactive)
CASSNRLARFAGNASASA [FS-1284] | 3.54 (active) | 4.58 (active) | 6.02 (active)
CARKKRGYRDAGNASASA [FS-1856] | 10.5 (active) | 11.2 (active) | 8.83 (active)
CARFARYYRDAGNASASA [FS-373] | 4.68 (active) | 4.65 (active) | 5.39 (active)
CASSIASWAIAGNASASA [HC514] | 0.395 (inactive) | 0.651 (inactive) | 2.3
CAMEECSQHLAGNASASA [HC14] | 1.42 | 0.653 (inactive) | 1.44
CASMGREIRSAGNASASA [FS-1082] | 4.08 (active) | 3.82 (active) | 3.6 (active)
CASSNRSYRDAGNASASA [FS-1419] | 2.48 | 3.58 (active) | 4.08 (active)
CARKKREITEAGNASASA [FS-2963] | 11.3 (active) | 12.7 (active) | 9.25 (active)
